# Sampled rows, rich in hits. Any-hit rate of the full collection: about 3%.
# CSC inhib: cancer stem cell inhibition. cancer stem cell-like cells viability, luminescence. inhibition, % at 7.5 µM. 300,000 tested, 1.1% active. AID 2717; in the data active = inhibition above about 75%; tested in HMLE shEcad cells
# KLF5 inh: inhibitors of KLF5 expression; DLD-1 KLF5 promoter-luciferase reporter, luminescence; inhibition, % at 5 µM; 290,000 tested, 0.23% active; AID 1700;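 active = inhibition above a per-plate limit of that plate's mean compound inhibition plus 3 SD, cut at about 60% in these data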;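 note: 0% = DMSO wells and 100% = LY294002 at 200 µM; higher means less KLF5 promoter-driven luciferase light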
# aSyn 5UTR inh: 5' untranslated region of α-synuclein, MLPCN primary screen; 300,000 tested, 0.82% active; inhibition, % (tested at 7.5 µM); alpha-synuclein 5'UTR reporter, inhibitor activity; in the data active = inhibition above about 60%;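 note: H4 neuroglioblastoma cells stably carrying SNCA 5'UTR luciferase fusion; 0% = DMSO wells and 100% = positive control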
# SKKanGAS inh: inhibitors of SKKanGAS S. pyogenes growth in kanamycin (SK-promoter or general growth effect) | BacTiter-Glo, 6 h | inhibition, % at 7.5 µM | 300,000 tested, 1.3% active;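 active = mean replicate score, as percent of positive control median, at least 50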;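 note: strain carries kanamycin resistance gene driven by streptokinase promoter and grows in 40 µg/ml kanamycin; loss of luminescence reflects streptokinase promoter inhibition or plain growth inhibition; 0% = median of DMSO wells and 100% = positive control at its reference dose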
# IEC-6 cytotox: counter-screen for KLF5 inhibitors: cytotoxicity in IEC-6 cells; IEC-6 cytotoxicity, luminescence viability; inhibition, % at 5 µM; 290,000 tested, 0.78% active; in the data active = inhibition above about 22%;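 note: 0% = plate median of test compound wells and 100% = cytotoxic reference compound wells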
# * marks the source's active call; other numbers are inactive results; ? = inconclusive; . = no result given.
SMILES,CSC inhib,KLF5 inh,aSyn 5UTR inh,SKKanGAS inh,IEC-6 cytotox
COc1cc2c(cc1NC(=O)CSc1nc3ccccc3[nH]1)oc1ccccc12,80*,-23,10,6,3
S=c1[nH]nc(C2CCCCC2)n1/N=C/c1c(Cl)cccc1Cl,36,-15,31,52*,2
CCCCCCSc1ccc([C@@H]2[C@@H]3C(=O)N(C)C(=O)[C@@H]3[C@]3(C(=O)OC)CCCCN23)cc1OC,105*,.,12,27,.
COc1ccc(C(=O)/C=C/c2ccc(N3CCCCC3)c([N+](=O)[O-])c2)c(OC)c1,97*,-10,-40,9,-1
Oc1c(Br)cc(Br)cc1/C=N/c1nc2c(s1)CCCC2,11,3,26,51*,5
CN(C)CCNc1nc2sc3c(c2c(=O)n1-c1ccccc1)CCCCC3,75*,-21,-7,5,-5
O=c1cc(O)c2sc3nc(-c4cccnc4)cc(C(F)(F)F)c3c2[nH]1,15,-21,-28,21,-1
Cc1ccc(NS(=O)(=O)c2ccc(NC(=O)c3cccc(NC(=O)C(C)C)c3)cc2)cc1,37,-2,-1,31,0
FC(F)(F)c1nc2ccccc2n2c(-c3ccc(Cl)cc3)nnc12,.,-12,108*,5,0
CCN(CC)S(=O)(=O)c1ccc(C(=O)Nc2cc3oc4ccccc4c3cc2OC)cc1,21,8,4,-1,2
CCC(C)Sc1ccc(-c2nc3ccc(C)cn3c2NCc2ccccc2)cc1OC (stereo not given),-13,.,-21,53*,.
CC(C)Cc1ccccc1O,4,-21,-7,-1,1
Nc1ccc2nc(-c3ccc(Cl)cc3)[nH]c2c1,21,.,-176,84*,.
CCN(CC)S(=O)(=O)c1ccc(C(=O)Nc2nnc(-c3ccco3)o2)cc1,2,13,5,8,0
CCOC(=O)/C=C/C(=O)Nc1ccccc1C(=O)NC1CCCCC1,1,0,5,-7,1
O=C(O)/C=C\C(=O)Nc1ccc(N2CCN(c3ccc(Cl)c(Cl)c3)CC2)cc1,85*,-2,-19,7,-2
CCOC(=O)c1ccc(Oc2cn[nH]c2-c2ccc(O)cc2O)cc1,14,-10,7,46,-4
CCOc1ccc(C(=O)N[C@H](C(=O)Nc2cccc(S(=O)(=O)N3CCCCC3)c2)C(C)C)cc1,7,-13,76*,5,1
COc1ccccc1N=Nc1nc(-c2ccccc2)c(-c2ccccc2)[nH]1,60,-22,-16,67*,-4
CCC(=O)NNc1ccc(Br)cc1,80*,6,3,8,5
CCCOC(=O)C(C)n1cnc2scc(-c3ccc(C)cc3)c2c1=O (stereo not given),5,-5,15,-3,4
CC(C)n1c(=O)[nH][nH]c1=S,-31,-37,-17,7,1
COc1ccc(NC(=O)NCC(C)CSc2ccc(C)cc2)c(OC)c1 (stereo not given),13,-50,6,-2,-19
Oc1ccc(Br)cc1/C=N/Nc1ncc(-c2ccccc2)cn1,34,-21,42,83*,-4
CCOC(=O)C1=C(C)C(c2ccccc2OC)NC(=S)N1 (stereo not given),-2,-29,14,-2,-5
SMILES,CSC inhib,KLF5 inh,aSyn 5UTR inh,SKKanGAS inh,IEC-6 cytotox
Cc1ccc(N=Cc2cccc(O)c2O)c(C)c1,?,-24,-62,57*,-6
COc1ccc(C(=O)NC(=S)Nc2ccc(N3CCOCC3)c(Cl)c2)cc1[N+](=O)[O-],19,-29,-8,68*,-3
Cn1c(-c2c(N)n(CCCc3ccccc3)c3nc4ccccc4nc23)nc2ccccc21,.,-16,-57,113*,6
Cc1cc(=O)oc2cc(OCC(=O)Nc3nccs3)ccc12,-11,-114,-51,2,-1
CCCCCCN1Cc2ccccc2C1,15,-22,-117,6,3
COc1cccc(C(=O)Oc2c(Br)cc(Br)cc2/C=N/NC(=O)c2cc(C)[nH]n2)c1,56,51,64*,28,41*
Clc1ccc(OCCCCCN2CCCC2)c(Br)c1,23,-73,-11,-1,-2
O=C(CSc1ccc2nnc(CCNC(=O)c3ccccc3)n2n1)NCCc1ccccc1,-6,-11,-10,-3,4
COc1cccc(-c2nc(NC3CCCC3)c3ccccc3n2)c1O,61,-13,6,55*,-1
O=c1cc(-c2ccccc2)[nH]n1-c1ccc([N+](=O)[O-])cc1,138*,-34,-59,51*,-4
OC(COc1ccc2ccccc2c1Br)Cn1cnc(-c2ccccc2)c1 (stereo not given),101*,-4,12,56*,-3
COc1ccc(N2CCN(CCNC(=O)Nc3ccc(C)cc3Cl)CC2)cc1,17,-42,25,-3,0
O=C(Nc1ccc2ccccc2c1)c1ccc(Cl)cc1,1,-88,-23,-19,-1
CC(=O)Nc1ccc(NC(=O)CN(c2cccc([N+](=O)[O-])c2)S(C)(=O)=O)cc1,-17,-10,69*,-20,-7
CC(O)CNc1nc2ccccc2n1CC(=O)N1CCN(Cc2ccccc2)CC1 (stereo not given),.,1,21,6,3
CC1CC(NC(=O)c2c(O)nc3sccn3c2=O)CC(C)(C)C1 (stereo not given),5,.,11,50*,.
CC(C)N(C(=O)CN1C(=O)NC(c2ccccc2)(c2ccccc2)C1=O)C(C)C,-8,-33,-15,7,2
CC(=O)C(c1ccccc1)C(c1ccccc1)C(C)[N+](=O)[O-] (stereo not given),3,0,-2,4,-2
CC(C)=CCC12Oc3cc(O)ccc3C1(O)Oc1cc(O)c([C@H]3C=C(C)CC(c4ccc(O)cc4O)[C@H]3C(=O)c3ccc(O)cc3O)c(O)c1C2=O (stereo not given in full),-10,.,13,111*,.
COc1cccc(CNC(=O)C2CCN(c3nnc(N4CCCC4=O)s3)CC2)c1,-13,-2,5,-5,-2
Nc1nc(N)c(C=Nc2ccc(Br)cc2)c(Nc2ccc(Br)cc2)n1,45,-26,-7,100*,4
Cc1ccc(C(=O)N/C(=C\c2ccc(-c3ccccc3[N+](=O)[O-])o2)C(=O)NCCCN2CCOCC2)cc1,11,-28,71*,18,12
Cc1ccc(S(=O)(=O)N2CCCCC2)cc1NC(=O)Cn1ncc(Cl)c(Cl)c1=O,90*,.,.,.,.
CCN(CC)S(=O)(=O)c1cccc(C(=O)N/N=C/c2cccc(O)c2O)c1,98*,-22,66*,10,-13
